Assay outcomes: PubChem BioAssay, NMMLSC
The list is not random: actives were taken first. Their share in the collection is about 1.2%.
RGS4-Gao reg = modulates binding of RGS4 to human Galphao; Multiplexed bead flow cytometry; actives lie on both sides; binding response (% of control), % at 10 µM; hit rate 0.33% among 220,000; in the data active means binding response below about 49% or above about 150%; inactive means in between;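 further: fluorescent Galphao activated with aluminum fluoride binding bead-coupled RGS4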
Target sequence (P09471 whole entry, looked up): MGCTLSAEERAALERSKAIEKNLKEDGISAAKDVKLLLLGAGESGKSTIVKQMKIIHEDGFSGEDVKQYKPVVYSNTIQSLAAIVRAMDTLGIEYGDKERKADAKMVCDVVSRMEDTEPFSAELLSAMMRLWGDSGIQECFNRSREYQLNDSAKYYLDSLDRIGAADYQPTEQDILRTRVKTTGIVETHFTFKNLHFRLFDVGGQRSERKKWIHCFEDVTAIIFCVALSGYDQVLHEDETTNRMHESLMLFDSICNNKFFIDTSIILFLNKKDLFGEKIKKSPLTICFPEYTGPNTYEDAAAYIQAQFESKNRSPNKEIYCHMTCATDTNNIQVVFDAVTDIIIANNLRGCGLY
Avidin fluor = avidin bead compound fluorescence profile; hit rate 0.38% among 220,000; fluorescence (KMESF) at 10 µM; Avidin beads, compound fluorescence 488/530 nm, flow cytometry; active compounds read high; AID 1775; in the data active means fluorescence above about 47
RGS8-Gao reg = regulators of human RGS8-Galphao interaction; multiplexed bead flow cytometry, RGS8-Galphao binding; actives lie on both sides; P09471; AID 1423; response (percent of control binding), % at 10 µM; hit rate 0.34% among 220,000; in the data active means response below about 60% or above about 140%; inactive means in between;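 further: Galphao activated as the GDP aluminium fluoride complex binding bead-coupled RGS8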
GSH bead fluor = GSH bead compound fluorescence profile; GSH beads flow cytometry, compound fluorescence 488/530 nm; active compounds read high; hit rate 0.25% among 190,000; AID 1776; fluorescence (KMESF) at 10 µM; in the data active means fluorescence above about 89;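 further: glutathione beads carrying GST-tagged Bcl family fusion proteins plus one bare bead set; values are compound well signal with DMSO vehicle wells as background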
RGS7-Gao reg = human RGS7-Galphao interaction regulation. P09471. Multiplexed bead flow cytometry, RGS7-Galphao binding; actives lie on both sides. binding response (% of control), % at 10 µM. hit rate 0.35% among 220,000. AID 1439; in the data active means binding response below about 49% or above about 150%; inconclusive means no clear call, values can overlap the other calls; inactive means in between;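 further: fluorescent Galphao held in activated GDP-AlF4 state binding bead-coupled RGS7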
RGS16-Gao HTS = modulates binding between human RGS16 and Galphao | O15492+P09471 | binding response (% of control), % at 10 µM | bead-based flow cytometry RGS16-Galphao binding, fluorescence; actives lie on both sides | AID 1441 | hit rate 0.38% among 220,000;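 further: Galphao activated by GDP with aluminum fluoride before binding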
Target sequence (O15492 whole entry, looked up): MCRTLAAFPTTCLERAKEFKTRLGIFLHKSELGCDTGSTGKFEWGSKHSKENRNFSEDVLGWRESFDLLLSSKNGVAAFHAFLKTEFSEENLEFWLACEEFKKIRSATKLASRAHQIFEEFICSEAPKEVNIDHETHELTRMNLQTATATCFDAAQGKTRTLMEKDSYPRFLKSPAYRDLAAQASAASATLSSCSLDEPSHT
Target sequence (P09471 whole entry, looked up): as the sequence (P09471 whole entry, looked up) above
RGS-Gao = RGS4-Galphao interaction regulator (human); RGS4–Galpha-o binding response, % at 10 µM; shares compounds with RGS16-Gao HTS; multiplexed bead flow cytometry, RGS–Galpha-o binding; hit rate 99% among 1,600;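 further: fluorescently labeled Galpha-o bound to GDP with aluminium fluoride binding biotinylated RGS beads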
Biotin-avidin = counter-screen: compounds disrupting biotin binding to avidin beads; inhibition, % at 10 µM; streptavidin beads, fluorescein-biotin binding, flow cytometry; 1,700 tested, under 10 active; shares compounds with RGS16-Gao HTS; AID 1783;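 active means inhibition above 50%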;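 further: median green fluorescence of gated singlet beads compared with DMSO control wells; 0% = DMSO wells and 100% = complete loss of bead fluorescence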
RGS8-Gao single = confirmation of regulators of human RGS8-Galphao interaction. shares compounds with RGS16-Gao HTS. bead-based flow cytometry RGS8-Galphao binding, fluorescence; actives lie on both sides. binding response (% of control), % at 10 µM. hit rate 3% among 1,700. AID 1836; in the data active means binding response below about 72% or above about 130%; inactive means in between;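 further: Galphao activated as GDP AlF4 complex before binding bead RGS8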
RGS7-Gao confirm = confirmation of regulators of human RGS7-Galphao interaction. shares compounds with RGS16-Gao HTS. bead-based flow cytometry RGS7-Galphao binding; actives lie on both sides. response (percent of control binding), % at 10 µM. hit rate 7.8% among 1,700. AID 1837; in the data active means response below about 75% or above about 130%; inactive means in between;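 further: fluorescent Galphao activated with GDP and aluminum fluoride binding bead-coupled RGS7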
RGS16-Gao single = confirmation of regulators of human RGS16-Galphao interaction. shares compounds with RGS16-Gao HTS. bead-based flow cytometry, RGS16-Galphao binding; actives lie on both sides. response (% of control binding), % at 10 µM. hit rate 4% among 1,700. AID 1838; in the data active means response below about 74% or above about 130%; inactive means in between;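 further: Galphao activated as the GDP aluminium fluoride complex binding bead-coupled RGS16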
RGS4-Gao single = confirmation of regulators of human RGS4-Galphao interaction | binding response (% of control), % at 10 µM | shares compounds with RGS16-Gao HTS | RGS4-Galphao binding, multiplexed bead flow cytometry; actives lie on both sides | hit rate 4% among 1,700; in the data active means binding response below about 74% or above about 130%; inactive means in between
RGS19-Gao single = confirmation of regulators of human RGS19-Galphao interaction; bead-based flow cytometry RGS19-Galphao binding; actives lie on both sides; shares compounds with RGS16-Gao HTS; AID 1841; response (percent of control binding), % at 10 µM; hit rate 5% among 1,700; in the data active means response below about 50% or above about 160%; inactive means in between;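 further: 100% = no compound control and 0% = blank background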
* hit, by the source's call; i = inactive; ? = inconclusive; nt = no result shown; [ ] = dose if it differs, or a comment. Unless noted, how the calls were made is not given here.

SMILES | RGS4-Gao reg | Avidin fluor | RGS8-Gao reg | GSH bead fluor | RGS7-Gao reg | RGS16-Gao HTS | RGS-Gao | Biotin-avidin | RGS8-Gao single | RGS7-Gao confirm | RGS16-Gao single | RGS4-Gao single | RGS19-Gao single
Cc1ccc(-c2ccc(=O)n(CC(=O)NCc3ccc(F)cc3)n2)cc1 | 96 | 10 | 98 | 19 | 97 | 98 | nt | nt | nt | nt | nt | nt | nt
COc1ccc(NC(=O)c2ccccn2)cc1OC | 87 | 12 | 94 | 9 | 84 | 91 | nt | nt | nt | nt | nt | nt | nt
O=[N+]([O-])c1cccc(/C([O-])=C(/C(=S)Nc2ccccc2)[n+]2ccccc2)c1 | 90 | 0 | 78 | 7 | 97 | 39 | nt | nt | nt | nt | nt | nt | nt
N#C/C(=C\c1ccco1)C(=O)Nc1cccc2ncccc12 | 100 | 14 | 99 | 18 | 101 | 102 | nt | nt | nt | nt | nt | nt | nt
COCCOC(=O)c1c(NC(=O)CN2c3ccccc3CC2C)sc(C(N)=O)c1C (stereo unspecified) | 101 | 11 | 102 | 13 | ? | 103 | nt | nt | nt | nt | nt | nt | nt
CC(C)OC(=O)c1c(NC(=O)Cn2cnc([N+](=O)[O-])n2)sc2c1CCCC2 | nt | nt | nt | 18 | nt | nt | nt | 0 | 98 | 106 | 96 | 97 | 106
COc1ccc(CCNC(=O)COC(=O)c2cc(OC)c(OC)cc2OC)cc1OC | 173*[activator] | 21 | 174*[activator] | 14 | 172*[activator] | 199*[activator] | nt | -1 | 106 | 106 | 108 | 105 | 139
COc1ccc(C(=O)c2cc([N+](=O)[O-])ccc2N2CCOCC2)cc1 | 89 | 1 | 87 | 10 | 93 | 69 | nt | nt | nt | nt | nt | nt | nt
COc1ccc(NC(=O)CC(=O)Nc2ccc(OC)cc2OC)c(OC)c1 | 114 | 79* | 99 | 31 | 174*[activator] | 110 | 114* | -1 | 100 | 101 | 99 | 100 | 103
Cc1ccc(NC(=O)Cn2sc3nc(C)cc(C)c3c2=O)c(Cl)c1 | 88 | 2 | 67 | nt | ? | 16* | 88* | 0 | 65* | 88 | 22* | 82 | 18*
NNC(=O)CNC(c1ccccc1)c1cc(Br)ccc1NC(=O)c1ccccc1Br (stereo unspecified) | 102 | 14 | 104 | 16 | 104 | 108 | nt | nt | nt | nt | nt | nt | nt
CCCOC(=O)c1ccc(OC(=O)c2ccco2)cc1 | 176*[activator] | 12 | 122 | 11 | 137 | i | nt | -1 | 100 | 92 | 101 | 100 | 102
CCCN(CCC)S(=O)(=O)c1ccc(NC(=O)COc2ccccc2)cc1 | 109 | 5 | 106 | 15 | 103 | 114 | nt | nt | nt | nt | nt | nt | nt
C/C(CCC(C)C)=N\NC(=S)NCc1ccccc1 | 101 | 10 | 100 | 14 | ? | 99 | nt | nt | nt | nt | nt | nt | nt
CC(C)Oc1ccc(/C=N/NC(N)=S)cc1 | 109 | 8 | 100 | 19 | 110 | 90 | nt | nt | nt | nt | nt | nt | nt
Cc1ccc(-n2c(C)nn(Cc3ccc([N+](=O)[O-])cc3)c2=O)cc1 | 100 | 9 | 99 | 14 | ? | 104 | nt | nt | nt | nt | nt | nt | nt
N=c1n(CCCOc2ccccc2Cl)c2ccccc2n1CC(N)=O | 101 | 8 | 99 | nt | ? | 98 | nt | nt | nt | nt | nt | nt | nt
N#C/C(=C\C=C\c1ccccc1)c1nc(-c2ccc(Cl)cc2)cs1 | 93 | 7 | 99 | nt | ? | 98 | nt | nt | nt | nt | nt | nt | nt
COCCCNc1ccnc2c(Cl)cccc12 | 98 | nt | 99 | 39 | 101 | nt | nt | 0 | 100 | 97 | 99 | 100 | 113
CN(C)/C=N/c1c(C#N)cnn1-c1ccc(C(F)(F)F)cn1 | 61 | 9 | 70 | 23 | 70 | -122* | 61* | 4 | 105 | 83 | 102 | 90 | 64
O=C(CNS(=O)(=O)c1c(Cl)cccc1Cl)OCC(=O)N1CCN(c2ccccc2)CC1 | 101 | 13 | 104 | 8 | 99 | 112 | nt | nt | nt | nt | nt | nt | nt
O=c1[nH]c(/C=C\c2cccs2)nc(O)c1[N+](=O)[O-] | 101 | 12 | 102 | 24 | 100 | 103 | nt | nt | nt | nt | nt | nt | nt
S=c1[nH]nc(-c2ccccc2)n1/N=C/C=C/c1ccco1 | 90 | 4 | 79 | 11 | 88 | -0.4* | 90* | 1 | 93 | 116 | 96 | 103 | 71
O=C(NCCCN1CCN(Cc2ccccc2)CC1)C1CCN(S(=O)(=O)N2CCC3(CC2)OCCO3)CC1 | 93 | 12 | 94 | 18 | ? | 92 | nt | nt | nt | nt | nt | nt | nt
CC(NC(=O)c1ccc(S(=O)(=O)C(F)F)cc1)c1ccccc1 (stereo unspecified) | 102 | 8 | 100 | 14 | ? | 101 | nt | nt | nt | nt | nt | nt | nt
SMILES | RGS4-Gao reg | Avidin fluor | RGS8-Gao reg | GSH bead fluor | RGS7-Gao reg | RGS16-Gao HTS | RGS-Gao | Biotin-avidin | RGS8-Gao single | RGS7-Gao confirm | RGS16-Gao single | RGS4-Gao single | RGS19-Gao single
CCOc1ccc2sc(NS(=O)(=O)c3ccc(OC)c(OC)c3)nc2c1 | nt | nt | nt | 42 | nt | nt | nt | 0 | 101 | 102 | 99 | 99 | 107
CN(c1ccccc1)S(=O)(=O)c1cccc(NC(=O)CN2CCCc3ccccc32)c1 | 141 | 27 | 118 | nt | ? | 178*[activator] | 141* | 1 | 102 | 131*[activator] | 112 | 113 | 134
Nc1n[nH]c(N)c1N=Nc1ccc(Cl)cc1Cl | 53 | 0 | 72 | 10 | 46* | 82 | 53* | -1 | 99 | 98 | 99 | 100 | 88
CC1CN/C(=C\C(=O)c2ccccc2)C(=O)N1 (stereo unspecified) | 49* | 3 | 56* | 21 | 44* | 42 | nt | i | 101 | 106 | 106 | 102 | 104
CCC(=O)c1ccc(OCC(=O)N2CCc3cc(OC)c(OC)cc3C2)cc1 | -33* | -3 | 9.6* | 28 | -12* | -36* | nt | -2 | 102 | 96 | 97 | 100 | 128
Cc1cc(C)c(NC(=O)c2cnn(C)c2)c(C)c1 | -6.8* | -3 | 4.6* | 10 | 2.0* | -386 | nt | 0 | 111 | 118 | 112 | 114 | 101
